Experimental data: publication PMC5540273 (PLoS ONE, 2017)

tested on: EPHA5; conditions: concentration: 1 μM,replicates: in singlicate; n = 1
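Further: KINOMEscan kinase panel screen.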

Row | Structure (SMILES) | %Inh
1 | CNC(=O)c1ccccc1Nc1nc(Nc2cccc(CS(C)(=O)=O)c2)ncc1C.O=CO [GSK1520489] | 93%
2 | O=C(Nc1n[nH]c2cc(-c3ccco3)ccc12)C1CC1 [SB-737447] | 0%
3 | CSc1nccc(-c2c(-c3ccc(F)cc3)ncn2CCCN2CCOCC2)n1.Cl [SB-217146] | 0%
4 | COc1cccc(CNC(=O)NC2CCN(c3ccnc(Nc4cc(OC)c(OC)c(OC)c4)n3)C2)c1 (centres unmarked) [GSK1379765] | 0%
5 | Cn1cc(-c2cccc3c(N)c(C(N)=O)nnc23)cn1 | 14%
6 | Cc1ccc(Nc2ccnc(Nc3ccc4c(c3)CS(=O)(=O)C4)n2)cc1O.Cl [GW579362] | 32%
7 | CC(C(=O)NC1CCN(c2ccnc(Nc3ccc(F)cc3)n2)C1)c1ccc(Cl)cc1 (centres unmarked) [GSK1379713] | 0%
8 | COc1cc2c(Nc3ccc(NC(=O)c4ccccc4)cc3)ncnc2cc1OCCCN1CCOCC1 [GSK301329] | 0%
9 | N#Cc1cccc(C(=O)NC2CCN(c3ccnc(Nc4ccc(F)cc4)n3)C2)c1 (centres unmarked) [GSK1379708] | 0%
10 | CN1CCN(CCCNc2nccc(-c3c(-c4ccc(F)cc4)nn4cc(C(N)=O)ccc34)n2)CC1 [GW622475] | 0%
11 | O=C(Nc1cccc(C(F)(F)F)c1)c1cccc(Oc2ccc3nccn3n2)c1 | 11%
12 | COC(=O)Nc1nc2cc(Oc3ccc(NC(=O)Nc4cc(C(F)(F)F)ccc4Cl)cc3)ccc2[nH]1.Cl [GW697465] | 37%
13 | Cn1ccc2ncnc(Oc3ccc(NC(=O)Nc4ccnc(C(F)(F)F)c4)c(Cl)c3)c21 | 0%
14 | Cc1cccc2c(-c3ccncc3)c(-c3ccc(F)cc3)nn12.Cl [GW461487] | 0%
15 | COc1cccc(C2=C(Nc3cccc(Cl)c3)C(=O)NC2=O)c1 [SB-341556] | 0%
16 | OCCn1cc(-c2cnc3nnn(Cc4ccc5ncccc5c4)c3n2)cn1 | 0%
17 | CC(=O)c1c(-c2ccncc2)[nH]c(-c2ccncc2)c1C [GW493036] | 0%
18 | Cn1ccc2ncnc(Oc3ccc(NC(=O)Nc4cncc(C(F)(F)F)c4)c(Cl)c3)c21 | 45%
19 | O=c1[nH]cc(-c2ccc(O)cc2)c2sc(-c3ccncc3)cc12 [GSK1033723] | 0%

Row | Structure (SMILES) | %Inh
20 | COC(=O)c1cccc(NC(=O)NC2CCN(c3ccnc(NCc4ccc(F)cc4)n3)CC2)c1 [GSK1379860] | 0%
21 | Cn1ccc2ncnc(Oc3ccc(NC(=O)Nc4cccc(C(F)(F)F)c4)c(F)c3)c21 | 85%
22 | Cl.c1ccc(Oc2ccc(Nc3ccnc4cc(-c5ccc(CN6CCNCC6)o5)ccc34)cc2)nc1 [GW567142] | 0%
23 | CS(=O)(=O)c1cccc(CNc2nc(Nc3ccc4c(c3)[C@@H]3C[C@@H]4CNC3=O)ncc2C(F)(F)F)c1 | 0%
24 | C[C@@H](Oc1cc(-n2cnc3ccc(-c4ccncc4)cc32)sc1C(N)=O)c1ccccc1Cl [GSK483724] | 0%
25 | CCOC(=O)N1CCC(n2cnc(-c3ccc(F)cc3)c2-c2ccnc(N)n2)CC1 [SB-219952] | 0%
26 | Cn1ccc2ncnc(Oc3ccc(NC(=O)Nc4cc(C(C)(C)C)on4)c(Cl)c3)c21 | 58%
27 | Cc1n[nH]c2cc(Nc3ccnc(Nc4cccc(CN5CCOCC5)c4)n3)ccc12 [GW682569] | 0%
28 | NC(=O)c1ccc(-c2cc3ncnc(SCC(=O)O)c3s2)cc1 | 0%
29 | Cc1ccc(CC(=O)N2CCc3cc(-c4cn(C)c5ncnc(N)c45)ccc32)cc1 [GSK2634758] | 0%
30 | COc1ccc(Nc2nccc(N3CCC(NC(=O)c4cccc(C#N)c4)C3)n2)cc1 (centres unmarked) [GSK1379730] | 12%
31 | Cn1ccc2ncnc(Oc3ccc(NC(=O)Nc4cccc(C(F)(F)F)c4)c(Cl)c3)c21 | 84%
32 | O=C(Nc1ccccc1)c1cccc(Oc2ccc3nccn3n2)c1 | 0%
33 | Cn1ccc2ncnc(Oc3ccc(NC(=O)Nc4cnn(C(C)(C)C)c4)c(Cl)c3)c21 | 18%
34 | CCn1c(-c2nonc2N)nc2cncc(CNC3CCNCC3)c21.Cl [SB-747651] | 0%
35 | COc1cc2nccc(Nc3ccc(Oc4ccccc4)cc3)c2cc1OC.Cl [GI261656] | 0%
36 | Cl.Cl.NC[C@H](CC1CCCCC1)NC(=O)c1ccc(-c2ccnc3[nH]ccc23)s1 [GSK1581428] | 0%
37 | Cc1cccc(-c2nc(Nc3ccncc3)c3sccc3n2)n1 [GW869641] | 23%

tested on: EPHA6; conditions: concentration: 1 μM,replicates: in singlicate; n = 1

Row | Structure (SMILES) | %Inh
38 | CNC(=O)c1ccccc1Nc1nc(Nc2cccc(CS(C)(=O)=O)c2)ncc1C.O=CO [GSK1520489] | 90%
39 | O=C(Nc1n[nH]c2cc(-c3ccco3)ccc12)C1CC1 [SB-737447] | 0%
40 | CSc1nccc(-c2c(-c3ccc(F)cc3)ncn2CCCN2CCOCC2)n1.Cl [SB-217146] | 0%
41 | COc1cccc(CNC(=O)NC2CCN(c3ccnc(Nc4cc(OC)c(OC)c(OC)c4)n3)C2)c1 (centres unmarked) [GSK1379765] | 15%
42 | Cn1cc(-c2cccc3c(N)c(C(N)=O)nnc23)cn1 | 17%
43 | Cc1ccc(Nc2ccnc(Nc3ccc4c(c3)CS(=O)(=O)C4)n2)cc1O.Cl [GW579362] | 53%
44 | CC(C(=O)NC1CCN(c2ccnc(Nc3ccc(F)cc3)n2)C1)c1ccc(Cl)cc1 (centres unmarked) [GSK1379713] | 0%
45 | COc1cc2c(Nc3ccc(NC(=O)c4ccccc4)cc3)ncnc2cc1OCCCN1CCOCC1 [GSK301329] | 5%
46 | N#Cc1cccc(C(=O)NC2CCN(c3ccnc(Nc4ccc(F)cc4)n3)C2)c1 (centres unmarked) [GSK1379708] | 2%
47 | CN1CCN(CCCNc2nccc(-c3c(-c4ccc(F)cc4)nn4cc(C(N)=O)ccc34)n2)CC1 [GW622475] | 21%
48 | O=C(Nc1cccc(C(F)(F)F)c1)c1cccc(Oc2ccc3nccn3n2)c1 | 10%
49 | COC(=O)Nc1nc2cc(Oc3ccc(NC(=O)Nc4cc(C(F)(F)F)ccc4Cl)cc3)ccc2[nH]1.Cl [GW697465] | 93.7%
50 | Cn1ccc2ncnc(Oc3ccc(NC(=O)Nc4ccnc(C(F)(F)F)c4)c(Cl)c3)c21 | 80%
51 | Cc1cccc2c(-c3ccncc3)c(-c3ccc(F)cc3)nn12.Cl [GW461487] | 6%
52 | COc1cccc(C2=C(Nc3cccc(Cl)c3)C(=O)NC2=O)c1 [SB-341556] | 13%
53 | OCCn1cc(-c2cnc3nnn(Cc4ccc5ncccc5c4)c3n2)cn1 | 0%
54 | CC(=O)c1c(-c2ccncc2)[nH]c(-c2ccncc2)c1C [GW493036] | 0%
55 | Cn1ccc2ncnc(Oc3ccc(NC(=O)Nc4cncc(C(F)(F)F)c4)c(Cl)c3)c21 | 97.5%
56 | O=c1[nH]cc(-c2ccc(O)cc2)c2sc(-c3ccncc3)cc12 [GSK1033723] | 6%

Row | Structure (SMILES) | %Inh
57 | COC(=O)c1cccc(NC(=O)NC2CCN(c3ccnc(NCc4ccc(F)cc4)n3)CC2)c1 [GSK1379860] | 8%
58 | Cn1ccc2ncnc(Oc3ccc(NC(=O)Nc4cccc(C(F)(F)F)c4)c(F)c3)c21 | 97.7%
59 | Cl.c1ccc(Oc2ccc(Nc3ccnc4cc(-c5ccc(CN6CCNCC6)o5)ccc34)cc2)nc1 [GW567142] | 0%
60 | CS(=O)(=O)c1cccc(CNc2nc(Nc3ccc4c(c3)[C@@H]3C[C@@H]4CNC3=O)ncc2C(F)(F)F)c1 | 11%
61 | C[C@@H](Oc1cc(-n2cnc3ccc(-c4ccncc4)cc32)sc1C(N)=O)c1ccccc1Cl [GSK483724] | 16%
62 | CCOC(=O)N1CCC(n2cnc(-c3ccc(F)cc3)c2-c2ccnc(N)n2)CC1 [SB-219952] | 12%
63 | Cn1ccc2ncnc(Oc3ccc(NC(=O)Nc4cc(C(C)(C)C)on4)c(Cl)c3)c21 | 99.6%
64 | Cc1n[nH]c2cc(Nc3ccnc(Nc4cccc(CN5CCOCC5)c4)n3)ccc12 [GW682569] | 17%
65 | NC(=O)c1ccc(-c2cc3ncnc(SCC(=O)O)c3s2)cc1 | 21%
66 | Cc1ccc(CC(=O)N2CCc3cc(-c4cn(C)c5ncnc(N)c45)ccc32)cc1 [GSK2634758] | 0%
67 | COc1ccc(Nc2nccc(N3CCC(NC(=O)c4cccc(C#N)c4)C3)n2)cc1 (centres unmarked) [GSK1379730] | 0%
68 | Cn1ccc2ncnc(Oc3ccc(NC(=O)Nc4cccc(C(F)(F)F)c4)c(Cl)c3)c21 | 99.7%
69 | O=C(Nc1ccccc1)c1cccc(Oc2ccc3nccn3n2)c1 | 2%
70 | Cn1ccc2ncnc(Oc3ccc(NC(=O)Nc4cnn(C(C)(C)C)c4)c(Cl)c3)c21 | 89%
71 | CCn1c(-c2nonc2N)nc2cncc(CNC3CCNCC3)c21.Cl [SB-747651] | 3%
72 | COc1cc2nccc(Nc3ccc(Oc4ccccc4)cc3)c2cc1OC.Cl [GI261656] | 0%
73 | Cl.Cl.NC[C@H](CC1CCCCC1)NC(=O)c1ccc(-c2ccnc3[nH]ccc23)s1 [GSK1581428] | 27%
74 | Cc1cccc(-c2nc(Nc3ccncc3)c3sccc3n2)n1 [GW869641] | 16%
